PubChem BioAssay AID720493 (The Scripps Research Institute Molecular Screening Center, 2013)
The list shows a part of the results.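 The calls were made as follows: active = compounds that raise the fluorescence signal in this interference counterscreen, with EC50 at or below 10 µM; inactive = the rest.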

Assay: EDANS-DABCYL fluorescence interference, concentration series, dose response, artefact control for kallikrein-7 zymogen activator project, biochemical, fluorescence intensity, triplicate (AID 720493);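 also: intact quenched peptide substrate alone read at 355 nm excitation and 520 nm emission; signal is fluorescence gain from T0 to T4 after four hours at room temperature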
Conditions: EDANS-DABCYL peptide fluorescence interference, no enzyme

EC50, inactive:
COC(=O)C1=NN(c2ccccc2)C2C(=O)N(c3ccccc3OC)C(=O)C12 (stereo not drawn) > 69.5 µM, O=C(OC1CCOC1=O)c1ccc(-c2nc3ccccc3s2)s1 (stereo not drawn) > 69.5 µM, Cc1cccc(C)c1NC(=O)C(c1ccccc1)N1CC(=O)Nc2ccccc21 (stereo not drawn) > 69.5 µM, COc1c(N2CCN(C(=S)Nc3ccccc3F)C(C)C2)c(F)cc2c(=O)c(C(=O)O)cn(C3CC3)c12 (stereo not drawn) > 69.5 µM, O=c1c(-c2ccccc2)coc2c(CN3CCOCC3)c(O)ccc12 > 69.5 µM, O=C(Oc1c(-c2ccco2)oc2ccccc2c1=O)c1cccnc1 21.2 µM, CN(C(=O)c1cc2c(=O)n3ccccc3nc2s1)C1CCCCC1 > 69.5 µM, COc1cccc2sc3cc(NCC[C@@H]4CCCN4C)ccc3c(=O)c12 > 69.5 µM
